Screens as filed in PubChem.
The list is not random: actives were taken first. Their share in the collection is about 11%.
Tau fluor cs – counter-screen for tau fibril formation inhibitors. hit rate 0.93% among 280,000. AID 1463. tau K18 P301L Alexa594 fluorescence, heparin fibrillization. Potency, µM (titrated, usually from 57.7 µM), without a hit: top-dose activity change, negative = decrease; note: potency is the fitted concentration of half-maximal effect; nearly all actives have a fitted effect of over 55% in size
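Human K18 P301L tau (15 uM unlabeled plus 0.24 uM Alexa 594-labeled, final) in 100 mM sodium acetate pH 7 was mixed with compound and 20 uM heparin and incubated 6 hr at 37 C.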
Sfp inh – inhibitors of Bacillus subtilis Sfp phosphopantetheinyl transferase; Potency, µM, without a hit: largest response in the series, negative = inhibition, actives largely listed as inhibitors; Biochemical Sfp PPTase activity, qHTS; Q9F4F7; hit rate 3.5% among 310,000;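 note: the enzyme is Sfp with the accession as filed and its product quenches rhodamine fluorescence; potency is the fitted concentration of half-maximal effect; 0% = enzyme reaction without inhibitor and -100% = no enzyme wells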
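Fluorescence-quenching assay with 15 nM Sfp, 5 uM rhodamine-CoA and 12.5 uM BHQ-2-labelled ybbR peptide in pH 7.6 Hepes/MgCl2 buffer. Enzyme was pre-incubated with compound for 15 min at room temperature. Rate was taken from the 30-min fluorescence change (525/598 nm).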
FBPA coupling cs – coupling enzyme interference in Giardia aldolase counter-screen; coupling enzyme system counterscreen, AmpLite Red fluorescence; activity change, negative = inhibition, % at 58.2 µM, hits read low; hit rate 0.67% among 290,000; AID 2472; in the data active = activity change below about -30%
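Counterscreen lacking aldolase: glyceraldehyde-3-phosphate coupling-enzyme reagent preincubated 10 min at RT with compound (at 57.5 uM final), then substrate/coupling system with AmpLite Red added; fluorescence read at 525/598 nm after 20 min RT.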
Tau fibril ThT – blocks human tau fibril formation measured by thioflavin T. recombinant tau K18 P301L (four-repeat tau fragment), heparin-induced fibrillization, ThT fluorescence. Potency, µM (titrated, usually from 57.4 µM), without a hit: at the highest dose activity, negative = inhibition, most hits filed as inhibitors. hit rate 2.1% among 270,000. AID 1460; note: potency is the fitted concentration of half-maximal effect; nearly all actives have a fitted effect of over 55% in size
Target sequence (P10636 561-689 P618L limits assumed): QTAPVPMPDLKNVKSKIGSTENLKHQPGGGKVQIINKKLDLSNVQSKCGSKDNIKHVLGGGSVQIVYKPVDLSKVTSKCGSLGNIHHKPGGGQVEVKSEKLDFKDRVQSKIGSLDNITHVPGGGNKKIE
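Aggregation was driven by heparin (20 uM final) acting on recombinant tau […] bearing P301L in 100 mM sodium acetate pH 7; fibrils were detected with Thioflavin T.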
G9a block – G9a (human) methyltransferase inhibition | Q96KQ7 | G9a H3K9 monomethylation, AlphaScreen, 2 h | Potency, µM (titrated, usually from 102 µM), inactives show top-dose activity, negative = inhibition, most hits filed as inhibitors | hit rate 8.8% among 350,000; note: potency is the fitted concentration of half-maximal effect; nearly all actives have a fitted effect of over 75% in size
Target sequence (Q96KQ7 913-1193 limits assumed): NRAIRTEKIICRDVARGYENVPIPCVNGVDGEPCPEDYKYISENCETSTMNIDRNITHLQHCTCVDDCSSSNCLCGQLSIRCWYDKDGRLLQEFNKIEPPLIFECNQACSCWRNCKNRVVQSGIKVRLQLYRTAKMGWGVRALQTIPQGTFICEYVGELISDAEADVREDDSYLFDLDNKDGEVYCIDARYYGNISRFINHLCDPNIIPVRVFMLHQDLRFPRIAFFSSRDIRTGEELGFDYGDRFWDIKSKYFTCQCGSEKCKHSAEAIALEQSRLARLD
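Chemiluminescent proximity detection of H3K9 monomethylation, read after 10 min bead incubation in the dark. Reaction: 20 nM G9a, 500 nM biotin-H3K9 peptide, 20 uM SAM cofactor, 2 h, room temperature, following 15 min enzyme-compound preincubation.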
Tau fibril FP – inhibitors of human tau fibril formation; K18 P301L tau heparin fibrillization, Alexa594 FP, 6 h; Potency, µM (series often up to 57.7 µM), without a hit: at the top dose activity, negative = inhibition, hits mostly inhibitors; hit rate 0.39% among 280,000; note: potency is the fitted concentration of half-maximal effect; nearly all actives have a fitted effect of over 55% in size
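FP of Alexa 594-tau after heparin (20 uM) induction. Substrate: human K18 P301L, 15 uM unlabeled, 0.24 uM labeled. Buffer 100 mM sodium acetate pH 7. 6 hr, 37 C.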
* marks the source's active call; other numbers are inactive results; ? = inconclusive; nt = no result given; [ ] = another dose, or the depositor's remark. Unless noted, calls come from the whole dose curve; as a rule, active = well fitted curve in the direction sought with a large enough effect; inconclusive = small, poorly fitted or top-dose-only effect, or another doubt; inactive = no such curve, though single readings can be large; an effect the other way counts as inactive or inconclusive. Unless noted, % is set by controls: 0 for no effect and ±100 for the full control effect.

SMILES	Tau fluor cs	Sfp inh	FBPA coupling cs	Tau fibril ThT	G9a block	Tau fibril FP
NC(=S)NCc1cccnc1	3%	-1%	1	-2%	3%	-5%
Nc1[nH]n(-c2ccccc2)c(=O)c1N=Nc1ccccc1	5µM*[quencher]	9%	1	2.5µM*	4.5µM*	12%
Cc1sc2nc3n(c(=O)c2c1C)CCCCC3	-4%	19%	2	-7%	-1%[59 µM]	1%
Cc1ccc(NC(=O)Cc2ccccc2)c(C)c1	11%	-10%	1	4%	-2%[59 µM]	-2%
Cc1cccc(-c2nc3nc(C)cc(NCc4ccccc4Cl)n3n2)c1	11%	nt	nt	-11%	0%[59 µM]	?
Cc1cc(C)nc(NS(=O)(=O)c2ccc(CC(C)C)cc2)c1	-15%	-8%	7	nt	16%	-9%
O=c1oc2c3c(ccc2c2ccccc12)OCN(Cc1ccccc1Cl)C3	?	nt	nt	?	1.3µM*	-12%
O=C1NC(c2cccc(Br)c2)=N/C1=C\c1ccco1	0%	?	-22	5%	?	7%
COCOc1ccc(Br)cc1C(=O)[C@H]1O[C@H]1c1cccc(OC)c1	-15%[11.6 µM]	15%	-1	-11%[11.5 µM]	nt	-5%[11.6 µM]
Cc1ccc(CNC(=O)CCS(=O)(=O)c2ccc(Cl)cc2)cc1	-1%	16%	-1	2%	-17%	1%
O=C(NCCN1CCOCC1)c1cc([N+](=O)[O-])cc([N+](=O)[O-])c1	nt	16%	0	nt	4%[0.501 µM]	nt
COc1ccc(N2CCN(S(=O)(=O)CCNC(=O)c3c(F)cccc3Cl)CC2)cc1	1%	nt	nt	2%	-32%[59 µM]	1%
CCc1nc2nc(C)c(NS(=O)(=O)c3ccc(Br)s3)c(=O)n2[nH]1	nt	20%	-2	nt	50µM*	nt
Nc1nc(-c2ccc3c(c2)OCCO3)c(CC(=O)O)s1	nt	-20%	4	nt	nt	nt
COc1cccc(OCC(=O)NN=C2c3ccccc3-c3ccccc32)c1	-18%	79µM*	-2	?	4%	-7%
Cc1ccc(C(C)C)cc1OCCCCN1CCCC1	-7%	?	1	-9%	10µM*	-2%
O=C(O)c1ccc(N=NNc2cccc([N+](=O)[O-])c2)cc1	-9%	6%	8	?	45µM*	6%
COc1ccc(-n2c(SCC(=O)Nc3ncc(Cl)cc3Cl)nc3ccccc32)cc1	-12%	?	-2	-14%	45µM*	15%
O=C1/C(=C/c2ccc(O)cc2)CCc2ccc([N+](=O)[O-])cc21	-29%	18%	4	?	?	12%
CC(C)(C)c1ccc(S(=O)(=O)NCc2ccc3c(c2)CCN3C(=O)c2ccccc2)cc1	-14%	nt	nt	-6%	-4%[59 µM]	-6%
Clc1cccc(Nc2nc(N3CCOCC3)nc(N3CCOCC3)n2)c1	nt	1%	0	nt	50µM*	nt
COc1ccc(CCNC2CC(C)N(C)CC2C)cc1OC (stereo not given)	-5%	11%	-1	-6%	45µM*	-4%
COc1cc(C(C2C(=O)CC(C)(C)CC2=O)C2C(=O)CC(C)(C)CC2=O)cc(OC)c1OC	nt	?	0	nt	45µM*	nt
NCC(O)CN1CCN(Cc2ccccc2)CC1 (stereo not given)	nt	-9%	0	nt	?	nt
CC(=O)c1ccc(NC(=O)COC(=O)c2ccccc2N=Nc2ccc(N(C)C)cc2)cc1	5%	13%	1	10%	13µM*	4%
SMILES	Tau fluor cs	Sfp inh	FBPA coupling cs	Tau fibril ThT	G9a block	Tau fibril FP
CCOC(=O)Cc1c(C)[nH]c(=S)[nH]c1=O	-6%	79µM*	1	-4%	-19%[59 µM]	5%
Cc1ccc2nc(-c3ccc(NC(=O)c4ccco4)cc3)[nH]c2c1	-14%	-4%	-8	?	28µM*	-4%
COc1ccc(NS(=O)(=O)c2ccc3c(c2)Cc2ccccc2-3)cn1	?	71µM*	-5	-7%	-11%[59 µM]	-9%
CC(=O)N1CCC2(CC1)CN(c1ccccn1)C2	nt	12%	0	nt	44%[12.7 µM]	nt
CN(C)c1ccc(CNC(=O)C2(C)C=CCN2C(=O)c2ccccc2)cc1 (stereo not given)	-11%	-2%	-1	-14%	nt	5%
CCOc1ccc(-n2c(Cc3cc(=O)[nH]c(=O)[nH]3)nnc2SC(C)C)cc1	-14%	5%	-1	-23%	-8%[59 µM]	-3%
COCCn1c(CNC(=O)c2cccc(N(C)C)c2)nc2cccnc21	-4%	nt	nt	-2%	19%[59 µM]	-1%
Cc1ccccc1CN1C(=O)c2ccccc2Sc2ccc(C(=O)NCc3ccccc3)cc21	-2%	nt	nt	-2%	-4%[59 µM]	-5%
O=C(N/N=C/c1ccc([N+](=O)[O-])cc1)c1cccs1	?	-8%	1	?	50µM*	12%
COc1cc(NC(=O)C2CCN(c3nc4ccccc4nc3C(F)(F)F)CC2)cc(OC)c1	?	nt	nt	-1%	6%[59 µM]	?
COC(=O)CN(Cc1ccccc1)S(=O)(=O)c1ccc(OC)c(OC)c1	-23%	28%	3	16µM*	34%	?
Cc1cccc(CN(C)CCc2ccccn2)c1	-3%	-20%	-2	-13%	?	-8%
Cc1cc2occ(CC(=O)N(C)CC(=O)Nc3c(C)cccc3C)c2cc1C	nt	nt	nt	nt	40µM*	nt
CCc1c(C)[nH]c2ccc(OC)cc2c1=S	-15%	10µM*	-3	?	4.5µM*	-5%
O=C(c1ccc(NC(=S)NCc2ccc(Cl)cc2)cc1)N1CCCCC1	?	13%	1	-1%	-5%	?
COC(=O)c1cc2occc2n1Cc1cccc(C)c1	-17%	-2%	1	?	56µM*	-9%
O=C(NCc1ccco1)c1cc([N+](=O)[O-])ccc1N1CCCCC1	2%	7%	4	3%	?	5%
COC(=O)c1sccc1S(=O)(=O)N(CC(=O)NCc1ccc(F)cc1)c1ccccc1	-13%	nt	nt	-7%	7%[59 µM]	1%
CCOC(=O)N1CCc2c(sc(NCc3ccc(OC)c(Br)c3)c2C(=O)Nc2cc(OC)ccc2OC)C1	?	nt	nt	14µM*	1.6µM*	-2%
CCCCNC(=O)C1CCCN(S(=O)(=O)CCC)C1 (stereo not given)	3%	nt	nt	7%	-15%[59 µM]	0%
Cc1cc(NCc2ccc(Cl)cc2)n2cnnc2n1	-6%	nt	nt	-5%	6%[59 µM]	0%
